Five molecules from PubChem BioAssay (EPA / NIEHS) can be followed below.

Assay [1] is described as follows: ATG_PPRE_CIS: Attagene CIS-FACTORIAL HepG2 Assay for human Peroxisome Proliferator-activated Response Element (PPRE) (AID 2282958). The following applies: HepG2 PPRE cis-element reporter, Attagene transcription factor profiling; actives raise or lower the signal. The essentials:
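HepG2 cells transiently transfected with multiplexed cis-element reporter units measure endogenous transcription factor activity. After 24 h compound exposure, reporter mRNA is quantified by RT-PCR, 6-FAM labeling, HpaI digestion and capillary electrophoresis; bidirectional fits are made against DMSO baseline.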

Assay [2] in a line: ATG_RORE_CIS: Attagene CIS-FACTORIAL HepG2 Assay for human RAR-related Orphan Receptor Element (RORE) (AID 2282959). The settings on record: HepG2 Attagene cis-factorial RORE reporter, mRNA; actives raise or lower the signal. The essentials: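 HepG2 cells transiently transfected with multiple cis-element reporter transcription units, exposed to chemical for 24 h. Reporter mRNA quantified by RT-PCR, 6-FAM primer-extension labeling, HpaI digestion and capillary electrophoresis; bidirectional fit versus DMSO baseline.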

The nature of assay [3]: ATG_Sox_CIS: Attagene CIS-FACTORIAL HepG2 Assay for human SRY-box transcription factor (SOX) (AID 2282960). The following applies: HepG2 Attagene cis-factorial SOX reporter, mRNA; actives raise or lower the signal. The method, boiled down:
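HepG2 cells transiently transfected with cis-element-driven multiple reporter transcription units, dosed 24 h; reporter mRNA measured by RT-PCR, FAM labelling, HpaI digestion and capillary electrophoresis. Bidirectional fit versus DMSO baseline.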

For assay [4], the target named is Transcription factor Sp1 (Homo sapiens) (UniProt P08047). Description: ATG_Sp1_CIS: Attagene CIS-FACTORIAL HepG2 Assay for human Specificity Protein 1 (Sp1) (AID 2282961). The following applies: HepG2 Sp1 cis-reporter transcription, actives raise or lower the signal. The method, boiled down: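 HepG2 cells transiently transfected with multiple reporter transcription units driven by cis-regulatory elements; Sp1-responsive reporter mRNA measured 24 h after dosing by RT-PCR and capillary electrophoresis fluorescence, fitted bidirectionally against DMSO baseline.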
Chain of Transcription factor Sp1 (Homo sapiens) (P08047 whole entry, looked up): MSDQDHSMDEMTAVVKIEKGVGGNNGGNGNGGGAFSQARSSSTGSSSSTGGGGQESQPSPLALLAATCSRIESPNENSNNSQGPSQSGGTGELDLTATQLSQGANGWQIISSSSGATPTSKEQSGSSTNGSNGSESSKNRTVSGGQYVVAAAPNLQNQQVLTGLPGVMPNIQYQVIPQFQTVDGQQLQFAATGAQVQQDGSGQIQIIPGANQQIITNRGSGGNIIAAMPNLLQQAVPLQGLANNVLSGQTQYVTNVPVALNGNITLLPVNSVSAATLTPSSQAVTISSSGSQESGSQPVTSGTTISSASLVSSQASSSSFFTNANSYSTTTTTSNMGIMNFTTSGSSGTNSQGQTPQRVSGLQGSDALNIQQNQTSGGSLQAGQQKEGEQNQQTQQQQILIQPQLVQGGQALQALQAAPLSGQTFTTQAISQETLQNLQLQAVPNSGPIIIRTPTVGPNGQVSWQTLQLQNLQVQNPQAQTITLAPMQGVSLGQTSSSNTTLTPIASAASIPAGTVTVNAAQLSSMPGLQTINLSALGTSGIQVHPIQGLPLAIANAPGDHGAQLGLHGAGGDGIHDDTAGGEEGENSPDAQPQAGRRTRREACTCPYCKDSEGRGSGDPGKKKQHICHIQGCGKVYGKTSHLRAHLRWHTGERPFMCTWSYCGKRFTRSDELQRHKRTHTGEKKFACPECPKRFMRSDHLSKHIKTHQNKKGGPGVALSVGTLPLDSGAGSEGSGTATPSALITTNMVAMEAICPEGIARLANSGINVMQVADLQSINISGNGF

Assay [5] is described as follows: ATG_SREBP_CIS: Attagene CIS-FACTORIAL HepG2 Assay for human Sterol Regulatory Element Binding (SREBP) (AID 2282962). The settings on record: HepG2 Attagene cis-factorial SREBP reporter, mRNA; actives raise or lower the signal. The essentials:
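mRNA induction of transfected cis-promoter reporters in HepG2 cells, 24 h post-dose. Detection: RT-PCR with 6-FAM-labelled products, HpaI digest, capillary electrophoresis. DMSO served as negative control and baseline.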

For assay [6], the target named is Signal transducer and activator of transcription 3 (Homo sapiens) (UniProt P40763). Description: ATG_STAT3_CIS: Attagene CIS-FACTORIAL HepG2 Assay for human Signal Transducer and Activator of Transcription 3 (STAT3) (AID 2282963). The following applies: HepG2, Attagene cis-factorial STAT3 reporter transcription; actives raise or lower the signal. The essentials: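 HepG2 cells transiently transfected with multiple cis-element-driven reporter units report endogenous transcription factor activity. After 24 h compound exposure, reporter mRNA is measured by RT-PCR, 6-FAM labelling, HpaI digestion and capillary electrophoresis. Fitted bidirectionally versus DMSO.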
Chain of Signal transducer and activator of transcription 3 (Homo sapiens) (P40763 whole entry, looked up): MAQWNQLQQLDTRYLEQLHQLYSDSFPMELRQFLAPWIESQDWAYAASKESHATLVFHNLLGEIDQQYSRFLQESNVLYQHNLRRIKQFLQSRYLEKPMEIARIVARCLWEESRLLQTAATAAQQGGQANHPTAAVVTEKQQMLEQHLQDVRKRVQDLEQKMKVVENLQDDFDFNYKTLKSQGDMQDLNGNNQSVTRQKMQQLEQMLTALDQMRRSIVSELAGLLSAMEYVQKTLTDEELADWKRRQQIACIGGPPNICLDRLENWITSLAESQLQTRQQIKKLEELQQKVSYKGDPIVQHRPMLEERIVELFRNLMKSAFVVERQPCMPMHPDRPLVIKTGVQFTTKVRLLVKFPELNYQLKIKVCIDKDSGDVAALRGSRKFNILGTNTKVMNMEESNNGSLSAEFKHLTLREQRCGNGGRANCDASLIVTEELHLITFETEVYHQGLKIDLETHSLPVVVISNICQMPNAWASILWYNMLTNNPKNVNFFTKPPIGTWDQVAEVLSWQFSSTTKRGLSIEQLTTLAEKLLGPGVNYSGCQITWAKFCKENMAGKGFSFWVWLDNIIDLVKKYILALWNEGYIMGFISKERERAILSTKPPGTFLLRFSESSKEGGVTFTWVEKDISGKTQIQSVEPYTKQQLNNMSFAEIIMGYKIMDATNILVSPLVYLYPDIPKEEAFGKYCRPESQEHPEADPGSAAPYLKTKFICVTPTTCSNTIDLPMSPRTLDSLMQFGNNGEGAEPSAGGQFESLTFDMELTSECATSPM

Assay [7] is described as follows: ATG_TCF_b_cat_CIS: Attagene CIS-FACTORIAL HepG2 Assay for human T-Cell-Factor with beta-catenin (TCF/b-cat) (AID 2282965). The settings on record: HepG2 TCF/beta-catenin cis-reporter transcription, actives raise or lower the signal. The method, boiled down: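 HepG2 cells transiently transfected with cis-promoter-driven multiplexed reporter units; reporter mRNA measured 24 h after dosing by RT-PCR, FAM labelling, HpaI digestion and capillary electrophoresis. Bidirectional fitting relative to DMSO baseline.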

Assay [8] in a line: ATG_TAL_CIS: Attagene CIS-FACTORIAL HepG2 Assay for human TAL Basal Promoter (AID 2282966).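 Also: background control endpoint measuring basal TAL promoter reporter mRNA not a specific factor.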 The following applies: HepG2 Attagene cis-factorial TAL promoter reporter; actives raise or lower the signal. The essentials:
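HepG2 cells were transiently transfected with promoter-driven multiplexed reporter units and dosed for 24 h. Reporter mRNA was measured by RT-PCR with capillary electrophoresis fluorescence; bidirectional fits used DMSO as baseline, serving as a background control.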

Assay [9] in a line: ATG_TGFb_CIS: Attagene CIS-FACTORIAL HepG2 Assay for human Transforming Growth Factor (TGF) (AID 2282967). The settings on record: HepG2 Attagene CIS TGFb reporter, mRNA transcription; actives raise or lower the signal. The essentials:
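Liver HepG2 line, cis-factorial reporter panel, 24 h dosing. Quantitation: RT-PCR products labeled with 6-FAM, cut with HpaI, resolved by capillary electrophoresis; DMSO-referenced bidirectional analysis.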

The nature of assay [10]: ATG_VDRE_CIS: Attagene CIS-FACTORIAL HepG2 Assay for human Vitamin D Receptor Element (VDRE) (AID 2282968). The following applies: HepG2 VDRE cis-reporter transcription, actives raise or lower the signal. The essentials: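 Transiently transfected HepG2 cells carrying cis-regulated reporter transcription units were exposed for 24 h. Reporter mRNA was measured by RT-PCR with fluorescent labelling and capillary electrophoresis, and fitted in both directions against DMSO.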

Assay [11] deals with Estrogen receptor (Homo sapiens) (UniProt P03372). Description: ATG_ERa_TRANS: Attagene TRANS-FACTORIAL HepG2 Assay for human Estrogen Receptor alpha (ERa) (AID 2282970; active = hit-call score of the fitted dose curve at least 0.9, where 1 is the maximum). The settings on record: HepG2 Attagene TRANS ERa GAL4 reporter, mRNA. The method, boiled down: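 HepG2 cells transiently transfected with multiplexed GAL4-UAS reporter units; ERa activity read via exogenous chimeric NR-Gal4 protein. After 24 hour compound exposure, reporter mRNA measured by RT-PCR with 6-FAM labelling and capillary electrophoresis; gain-of-signal fitted relative to DMSO.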
Chain of Estrogen receptor (Homo sapiens) (P03372 whole entry, looked up, the tested form may be a part): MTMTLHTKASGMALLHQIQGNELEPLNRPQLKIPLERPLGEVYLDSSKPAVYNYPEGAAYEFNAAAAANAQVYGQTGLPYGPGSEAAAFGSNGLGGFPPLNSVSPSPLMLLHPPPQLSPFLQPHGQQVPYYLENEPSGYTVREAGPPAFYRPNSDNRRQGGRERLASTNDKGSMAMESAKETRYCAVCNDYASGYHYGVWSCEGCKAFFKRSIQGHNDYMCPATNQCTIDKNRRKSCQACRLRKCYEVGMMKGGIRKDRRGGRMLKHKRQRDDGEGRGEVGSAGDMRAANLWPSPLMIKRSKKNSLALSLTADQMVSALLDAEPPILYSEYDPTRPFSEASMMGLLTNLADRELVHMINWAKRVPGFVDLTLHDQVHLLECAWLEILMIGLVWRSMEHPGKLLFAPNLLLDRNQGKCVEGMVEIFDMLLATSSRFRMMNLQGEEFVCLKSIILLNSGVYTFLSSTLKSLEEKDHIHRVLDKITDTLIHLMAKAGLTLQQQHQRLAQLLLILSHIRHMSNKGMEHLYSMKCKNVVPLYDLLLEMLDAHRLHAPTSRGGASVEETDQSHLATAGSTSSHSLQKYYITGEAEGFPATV

The target in assay [12] is X-box-binding protein 1 (Homo sapiens) (UniProt P17861). Description: ATG_Xbp1_CIS: Attagene CIS-FACTORIAL HepG2 Assay for human X-box Binding Protein 1 (XBP1) (AID 2282972). The following applies: HepG2 XBP1 cis-element reporter, Attagene multiplex; actives raise or lower the signal. The method, boiled down: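 Fluorescence-labelled cDNA fragments from reporter transcripts, separated by capillary electrophoresis, give the signal. Source: HepG2 cells transfected with promoter-driven reporter units, harvested 24 h post-dose. DMSO served as reference for bidirectional curve fitting.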
Chain of X-box-binding protein 1 (Homo sapiens) (P17861 whole entry, looked up, the tested form may be a part): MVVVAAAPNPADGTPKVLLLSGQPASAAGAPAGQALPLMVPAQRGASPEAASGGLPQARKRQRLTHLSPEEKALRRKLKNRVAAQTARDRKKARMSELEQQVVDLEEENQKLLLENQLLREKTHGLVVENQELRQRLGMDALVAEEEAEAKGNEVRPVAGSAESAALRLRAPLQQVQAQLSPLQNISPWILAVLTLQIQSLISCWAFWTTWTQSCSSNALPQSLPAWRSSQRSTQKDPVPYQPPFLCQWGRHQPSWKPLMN

A short description of assay [13]: ATG_GAL4_TRANS: Attagene TRANS-FACTORIAL HepG2 Assay for GAL4 (Internal Marker) (AID 2282976; active = hit-call score of the fitted dose curve at least 0.9, where 1 is the maximum). The following applies: HepG2 Attagene TRANS GAL4 internal marker reporter. The essentials:
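HepG2 cells transiently transfected with multiplexed GAL4-UAS reporter constructs were dosed for 24 h. Reporter mRNA was measured by RT-PCR, 6-FAM primer extension, HpaI digestion and capillary electrophoresis, and gain of signal was fitted relative to DMSO.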

A short description of assay [14]: ATG_TA_CIS: Attagene CIS-FACTORIAL HepG2 Assay for human TA Basal Promoter (AID 2282964). The following applies: HepG2 Attagene CIS-factorial TA basal promoter reporter; actives raise or lower the signal. The essentials:
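Background internal-marker endpoint from a 52-component HepG2 cis-reporter panel. Cells treated 24 h; reporter transcripts quantified via RT-PCR and CE fluorescence against DMSO baseline.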

Assay [15] deals with Nuclear receptor subfamily 1 group I member 3 (Homo sapiens) (UniProt Q14994). The assay is described as follows: ATG_CAR_TRANS: Attagene TRANS-FACTORIAL HepG2 Assay for human Constitutive Androstane Receptor (CAR) (AID 2282969; active = hit-call score of the fitted dose curve at least 0.9, where 1 is the maximum;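 also: activators raise reporter mRNA above DMSO so AC50 marks induction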). The settings on record: HepG2 Attagene TRANS-FACTORIAL CAR reporter. The essentials: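 HepG2 cells transiently transfected with GAL4-UAS reporter units; TRANS format reads activity of exogenous chimeric NR-Gal4 protein. After 24 h dosing, reporter mRNA quantified by RT-PCR, 6-FAM labelling and capillary electrophoresis; gain of signal fitted against DMSO.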
Chain of Nuclear receptor subfamily 1 group I member 3 (Homo sapiens) (Q14994 whole entry, looked up, the tested form may be a part): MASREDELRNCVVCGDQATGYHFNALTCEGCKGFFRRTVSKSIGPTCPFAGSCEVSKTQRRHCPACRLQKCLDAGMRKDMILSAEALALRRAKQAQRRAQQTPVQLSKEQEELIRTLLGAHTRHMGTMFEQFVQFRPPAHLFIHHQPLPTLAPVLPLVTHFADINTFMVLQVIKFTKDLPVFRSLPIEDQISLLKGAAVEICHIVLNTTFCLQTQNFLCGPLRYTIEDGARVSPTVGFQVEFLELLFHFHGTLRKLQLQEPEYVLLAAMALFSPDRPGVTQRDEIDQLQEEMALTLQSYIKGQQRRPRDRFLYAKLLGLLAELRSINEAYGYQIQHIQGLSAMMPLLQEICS

Assay [16] deals with Bile acid receptor (Homo sapiens) (UniProt Q96RI1). The assay is described as follows: ATG_FXR_TRANS: Attagene TRANS-FACTORIAL HepG2 Assay for Farnesoid X Receptor (FXR) (AID 2282979; active = hit-call score of the fitted dose curve at least 0.9, where 1 is the maximum;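 also: hits raise reporter mRNA above DMSO so AC50 marks FXR activation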). The settings on record: HepG2 Attagene TRANS FXR-GAL4 reporter transcription. The essentials: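 HepG2 cells transiently transfected with reporter constructs in which a chimeric FXR-GAL4 protein drives a GAL4-UAS reporter; 24 h compound exposure. Reporter mRNA measured by RT-PCR, FAM labelling, HpaI digestion and capillary electrophoresis; gain-of-signal versus DMSO.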
Chain of Bile acid receptor (Homo sapiens) (Q96RI1 whole entry, looked up, the tested form may be a part): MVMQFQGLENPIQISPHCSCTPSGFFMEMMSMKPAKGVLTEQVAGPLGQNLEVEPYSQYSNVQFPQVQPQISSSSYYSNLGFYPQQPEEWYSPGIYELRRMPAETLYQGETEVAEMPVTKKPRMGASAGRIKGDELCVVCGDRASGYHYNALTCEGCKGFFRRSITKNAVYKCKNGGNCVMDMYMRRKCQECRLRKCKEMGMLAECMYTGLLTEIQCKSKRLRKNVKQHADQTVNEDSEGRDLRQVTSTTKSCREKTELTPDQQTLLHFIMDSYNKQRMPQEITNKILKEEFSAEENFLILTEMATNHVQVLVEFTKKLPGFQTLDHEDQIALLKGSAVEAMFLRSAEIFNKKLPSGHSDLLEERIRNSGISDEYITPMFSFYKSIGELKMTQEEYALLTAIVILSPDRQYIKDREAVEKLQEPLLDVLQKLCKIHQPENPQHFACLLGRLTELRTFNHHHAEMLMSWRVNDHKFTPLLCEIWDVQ

Assay [17] is described as follows: ATG_M_19_TRANS: Attagene TRANS-FACTORIAL HepG2 Assay for M19 Transcription Factor (Internal Marker) (AID 2282974; active = hit-call score of the fitted dose curve at least 0.9, where 1 is the maximum). The settings on record: HepG2 Attagene TRANS-FACTORIAL M19 internal marker reporter. The essentials: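 HepG2 cells transiently transfected with multiple GAL4-UAS reporter transcription units were exposed to chemicals for 24 h. Reporter mRNA was read by RT-PCR, 6-FAM primer extension, HpaI digestion and capillary electrophoresis; gain of signal fitted relative to DMSO.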

For assay [18], the target named is Estrogen-related receptor gamma (Homo sapiens) (UniProt P62508). The assay is described as follows: ATG_ERRg_TRANS: Attagene TRANS-FACTORIAL HepG2 Assay for human Estrogen-Related Receptor gamma (ERRg) (AID 2282977; active = hit-call score of the fitted dose curve at least 0.9, where 1 is the maximum;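 also: hits increase reporter signal over DMSO so potencies reflect activators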). The settings on record: HepG2 Attagene TRANS reporter, ERRg transactivation. The method, boiled down: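 HepG2 cells transiently transfected with multiplexed GAL4-UAS reporter units driven by chimeric NR-Gal4 proteins; 24 h exposure. Reporter mRNA quantified by RT-PCR, fluorescent labelling, HpaI digestion and capillary electrophoresis; gain of signal vs DMSO.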
Chain of Estrogen-related receptor gamma (Homo sapiens) (P62508 whole entry, looked up, the tested form may be a part): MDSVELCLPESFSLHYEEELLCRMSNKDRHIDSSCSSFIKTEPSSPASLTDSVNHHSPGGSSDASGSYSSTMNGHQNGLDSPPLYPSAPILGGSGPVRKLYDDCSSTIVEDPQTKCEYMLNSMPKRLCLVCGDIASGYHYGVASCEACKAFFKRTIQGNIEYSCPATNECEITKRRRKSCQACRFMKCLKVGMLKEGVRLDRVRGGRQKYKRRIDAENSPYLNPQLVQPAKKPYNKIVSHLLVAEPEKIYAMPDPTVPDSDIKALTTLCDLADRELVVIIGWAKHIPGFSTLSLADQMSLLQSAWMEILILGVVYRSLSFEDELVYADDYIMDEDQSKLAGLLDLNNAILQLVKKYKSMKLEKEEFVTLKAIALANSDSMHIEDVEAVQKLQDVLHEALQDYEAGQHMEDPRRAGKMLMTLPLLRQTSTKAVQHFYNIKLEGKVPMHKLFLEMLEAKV

Records with an inconclusive call do not appear. Active and inactive are the calls of the source. The calls were made as follows, unless noted: active = hit-call score of the fitted dose curve at least 0.9, where 1 is the maximum; inactive = score below 0.9.

On to `N#CCCO`, for which the molecule was called inactive in [1], in assay [2], in assay [3], in assay [4], in assay [5] and in assay [6]. The call in assay [7], in assay [8], in assay [9], in [10], in [11] and in [12] was inactive. In [13], the call was inactive.
As for `CCCCCCCCC(=O)NCc1ccc(O)c(OC)c1`, the call in [1], in assay [2], in [3], in assay [4], in assay [5] and in assay [6] was inactive. For the same molecule, the molecule was classed as inactive in [14], in [7], in [9], in assay [10], in [11] and in assay [12].
Take `ClC1=C(Cl)[C@]2(Cl)[C@@H]3[C@@H](Cl)[C@@H](Cl)C[C@@H]3[C@@]1(Cl)C2(Cl)Cl`: the outcome in [1], in assay [2], in assay [3], in [4], in assay [5] and in [6] was inactive. Also, the outcome in assay [7], in assay [8], in assay [9], in [10], in assay [15] and in [11] was inactive. Also, the call in assay [12], in assay [13] and in assay [16] was inactive.
On to `Oc1ccc(-c2ccccc2)cc1`, for which the call in assay [1], in [5], in assay [6], in [14], in assay [7] and in [9] was inactive. Besides, the result in assay [16] was inactive. Further, the AC50 in assay [2] was 162 µM (active); in assay [3] it was 145 µM (active); in assay [4], 147 µM (active); in assay [10], 83.2 µM (active); in [12], 69.4 µM (active).
As to `O=C(Nc1ccc2[nH]ccc2c1)c1cc2cc(F)ccc2n1Cc1cccc(F)c1`, the molecule was called inactive in assay [1], in assay [2], in [5], in assay [9], in assay [15] and in assay [11]. Besides, the call in assay [17], in assay [13], in assay [18] and in assay [16] was inactive. Moreover, the AC50 is 16.8 µM (active) in [3]; 14.7 µM (active) in [4]; 14 µM (active) in [14]; 15.8 µM (active) in [7]; 11 µM (active) in assay [10]; 14.1 µM (active) in assay [12].
